Data reported in PubChem BioAssay (EPA / NIEHS).
Records with an inconclusive call do not appear. Active and inactive are the calls of the source. How the source made its calls: active means hit-call score of the fitted dose curve at least 0.9, where 1 is the maximum; inconclusive means response in the unintended direction; inactive means score below 0.9.

Assay: ACEA_ER_AUC_viability: ACEA Biosciences xCELLigence Real-Time Cell Analysis on Estrogen Receptor Agonism for Viability (AID 2283782)
How it was run: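 Read-out: real-time electrical impedance (RT-CES) area under curve, loss of signal taken as reduced viability, normalized to DMSO baseline. T-47D cells, charcoal-stripped serum medium, compounds up to 100 uM final, continuous exposure, 80 h.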

Row | SMILES | outcome | AC50
1 | CCCCCCCOC(=O)c1ccccc1C(=O)OCCCCCCC | inactive | 
2 | O=C(O)C(F)(F)C(F)(F)C(F)(F)C(F)(F)C(F)(F)C(F)(F)C(F)(F)C(F)(F)C(F)(F)C(F)(F)C(F)(F)C(F)(F)C(F)(F)F |  | 2.91 µM (active)
3 | CCCCCC=O | inactive | 
4 | FC(F)(F)C(F)(F)C(F)(F)C(F)(F)C(F)(F)CCI | inactive | 
5 | CO[Si](OC)(c1ccccc1)c1ccccc1 |  | 79.9 µM (active)
6 | CC(=O)Nc1ccc(N=Nc2cc(C)ccc2O)cc1 | inactive | 
7 | CC(Cc1ccc(O)c(O)c1)C(C)Cc1ccc(O)c(O)c1 (stereo not given) |  | 27.6 µM (active)
8 | CC/C=C\CCOC(=O)c1ccccc1 |  | 76.7 µM (active)
9 | CCCCCCS |  | 50 µM (active)
10 | O=C(O)C(F)(OC(F)(F)C(F)(OC(F)(F)C(F)(F)C(F)(F)F)C(F)(F)F)C(F)(F)F (stereo not given) | inactive | 
11 | FC(F)(F)C(F)(F)CNCC(F)(F)C(F)(F)F | inactive | 
12 | COC(=O)CCC(F)(F)C(F)(F)C(F)(F)C(F)(F)F | inactive | 
13 | CC(C)OC(=O)c1ccccc1C(=O)OC(C)C | inactive | 
14 | FC(F)(F)C(F)(F)C(F)(F)C(F)(F)C(F)(F)C(F)(F)C(F)(F)Br | inactive | 
15 | CCCCOCCOCCOC(=O)CCCCC(=O)OCCOCCOCCCC | inactive | 
16 | O=C(OCCOCCOCCOC(=O)c1ccccc1)c1ccccc1 | inactive | 
17 | OC[C@@H](O)[C@@H](O)[C@H](O)[C@@H](O)CO | inactive | 
18 | N=C(N)C(F)(F)C(F)(F)C(F)(F)C(F)(F)C(F)(F)C(F)(F)C(F)(F)F |  | 75 µM (active)

Row | SMILES | outcome | AC50
19 | CC/C=C\CCOC(C)=O | inactive | 
20 | CC(C)=CCCC(C)CCOC(=O)C(C)C (stereo not given) |  | 50 µM (active)
21 | FC(F)(F)C(F)(F)C(F)(F)C(F)(F)C(F)(F)C(F)(F)C(F)(F)I | inactive | 
22 | O=C(O)C(F)(F)C(F)(F)C(F)(F)F | inactive | 
23 | CCc1c(Br)c(Br)c(Br)c(Br)c1Br | inactive | 
24 | c1ccc(-c2ccccc2-c2ccccc2)cc1 |  | 78.7 µM (active)
25 | Cc1ccc(S(=O)(=O)NCl)cc1 | inactive | 
26 | C(=C(c1ccccc1)c1ccccc1)c1ccccc1 |  | 87.1 µM (active)
27 | O=S(=O)(O)C(F)(F)C(F)(F)C(F)(F)C(F)(F)C(F)(F)C(F)(F)C(F)(F)F | inactive | 
28 | CC(C)c1ccccc1N |  | 50 µM (active)
29 | FC(F)(F)C(F)(F)C(F)(F)C(F)(F)C(F)(F)C(F)(F)CC1CO1 (stereo not given) | inactive | 
30 | O=C(O)C(F)(F)C(F)(F)F | inactive | 
31 | O=S(=O)(OCC(F)F)C(F)(F)F | inactive | 
32 | OCC(F)(F)C(F)(F)C(F)(F)C(F)(F)C(F)(F)C(F)F | inactive | 
33 | FC1CC(F)(F)C(F)(F)C1(F)F (stereo not given) | inactive | 
34 | C1COCCN1 | inactive | 
35 | O=C(O)C(F)(F)C(F)(F)C(F)(F)C(F)(F)C(F)(F)C(F)(F)C(F)(F)C(F)(F)Cl |  | 119 µM (active)
